Among the data in PubChem BioAssay (NCI) are growth values, retold here.

The panel holds about 83,000 compounds, 20% with a hit somewhere; the sample as a whole holds those more often.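 48-hour exposure, single concentration, 96-well plates; percent growth endpoint where 0 means no net growth. Active: below 10.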 Unmarked numbers belong to inactive results. Activity calls are given as the source filed them.

Test in all cases: NCI-60 one-dose screen, 48 h (100 = growth as untreated, 0 = no growth, -100 = all killed)
Settings in all cases: 10 µM unless noted

For test [1], the system named is DU-145 prostate.
In test [2] the test system is K-562 leukemia.
In test [3] the test system is MALME-3M melanoma.
For test [4], the system named is MDA-MB-231 breast.
Test [5] has as its system RXF 393 renal.
Test [6] concerns SF-268 CNS.
Test [7] deals with SF-295 CNS.
For test [8], the system named is SF-539 CNS.
The test system of test [9] is UACC-257 melanoma.
Test [10] deals with M14 melanoma.
The subject of test [11] is HCT-15 colon.
Test [12] has as its system HT29 colon.
Test [13] deals with SNB-75 CNS.
In test [14] the test system is SNB-19 CNS.
The test system of test [15] is U251 CNS.
The test system of test [16] is PC-3 prostate.
Test [17] relates to SK-MEL-5 melanoma.
Test [18] deals with UACC-62 melanoma.
Test [19] relates to LOX IMVI melanoma.
The subject of test [20] is SK-MEL-28 melanoma.

For the compound `CCN(CC)C(=S)SC(SC(=S)N(CC)CC)C(=O)c1nnn(-c2ccc([N+](=O)[O-])cc2)c1C`, the growth in test [1] was 104%; in test [2], 81%; in test [3], 94.3%; in [4], 95.1%; in test [5], 114%; in test [6], 92.9%. Further, the growth was 100% in test [7]; 98.3% in [8]; 101% in test [9]; 96.9% in [10]; 99% in [11]; 87.3% in [12]. The growth is 107% in test [13]; 90.8% in [14]; 81.5% in test [15]; 78.1% in [16]; 76.7% in test [17]; 86.5% in test [18]. For the same compound, the growth is 89% in [19] and 104% in test [20].

With `O=C(Nc1nc2ccc(F)cc2s1)c1cccnc1Nc1ccc(Cl)cc1`, the growth in test [1] is 44.3%; in test [2], 5.7% (active); in test [3] it was 3.74% (active); in test [4], 50.7%; in [5], 59.8%; in [6], 37.2%. The growth in test [7] was 17.4%; in [8] it was 50.3%; in test [9], 43%; in test [10], 53.8%; in test [11] it was 29%; in test [12] it was 30.1%. In addition, the growth was 62.2% in test [13]; 26.4% in [14]; 21.6% in test [15]; 14% in [16]; 5.56% (active) in test [17]; 28.4% in [18]. Further, the growth was 48.3% in test [19] and 61.9% in test [20].

Consider `CC(C)OC(=O)c1ccc2[nH]c(O)c(C(=Nc3ccc(N(C)C(=O)CN4CCN(C)CC4)cc3)c3ccccc3)c2c1`, for which the growth in [1] is -23% (active); in [2], -15.2% (active); in test [3], -85% (active); in test [4], -71.4% (active); in test [5], -96.8% (active); in test [6], -32.7% (active). The growth in test [7] was -26.9% (active); in [8], -95.6% (active); in [9], -64.9% (active); in [10] it was -85.1% (active); in [11], -14.4% (active); in test [12], -48.1% (active). In addition, the growth in test [13] is -98.1% (active); in test [14], 1.52% (active); in test [15] it was -90.5% (active); in [16], 9.18% (active); in [17] it was -95.4% (active); in [18] it was -44.1% (active). In addition, the growth was -96.7% (active) in test [19] and -54.4% (active) in test [20].

On to `CCCCCCNC(=O)Oc1ccc(/C(=C(/C)Cc2ccc(OC)cc2)c2ccc(OCCCN(C)C)cc2)cc1`, for which the growth in [1] is 48.9%; in [2], -51.8% (active); in test [3], -51.2% (active); in test [4] it was 32.6%; in [5], 31.2%; in [6], 60.8%. Also, the growth is 10.5% in [7]; 40.7% in test [8]; -6.6% (active) in test [9]; -63.9% (active) in test [10]; -6.62% (active) in test [11]; -55.9% (active) in test [12]. Further, the growth was 65.9% in test [13]; 45.7% in [14]; -46.7% (active) in [15]; 24.3% in test [16]; 6.74% (active) in test [17]; -25.1% (active) in test [18]. In addition, the growth in test [19] is -60.5% (active); in test [20] it was -43.5% (active).

Turning to `OCCOCCN(Cc1ccccn1)Cc1cc(I)cc(I)c1O`, the growth in [1] is 87.8%; in test [2], 107%; in test [3], 87.8%; in test [4] it was 96%; in [5], 81.1%; in test [6], 81.4%. Further, the growth in [7] was 59.3%; in [8], 90.8%; in test [9] it was 104%; in [10] it was 81.1%; in test [11] it was 24.2%; in test [12], 98.5%. Moreover, the growth is 99.9% in [13]; 94.7% in test [14]; 83.5% in test [15]; 75.5% in [16]; 93.9% in [17]; 94.8% in test [18]. For the same compound, the growth is 62.3% in test [19] and 95.4% in test [20].

For `Cc1noc(C)c1C(=O)OCc1coc2ccccc2c1=O`, the growth in test [1] is 27.8%; in test [2], 36.5%; in test [3] it was 51.4%; in [4], 61.2%; in test [5] it was 76.5%; in test [6], 79.8%. Further, the growth in test [7] is 104%; in test [8], 68.5%; in [9] it was 72.2%; in test [10], 69.1%; in test [11], 52.5%; in test [12], 66%. The growth was 81.6% in test [13]; 82.7% in test [14]; 72.8% in test [15]; 70.1% in test [16]; 80% in test [17]; 54.7% in test [18]. In addition, the growth in [19] was 70.8%; in test [20], 86.8%.

`CN(C)c1ccc(/C=C/C(=O)c2ccc(-n3cc(CN4CCN(c5cc6c(cc5F)c(=O)c(C(=O)O)cn6C5CC5)CC4)nn3)cc2)cc1`: the growth in test [1] is 51.7%; in test [2], 21.9%; in test [3], 89.2%; in [4] it was 65.3%; in test [5], 45%; in test [6] it was 35.7%. For the same compound, the growth in test [7] was 81.2%; in test [8], 27.9%; in [9], 88.3%; in test [10], 60.9%; in [11], 63.4%; in [12], 28%. The growth in test [13] is 68.1%; in [14], 31.6%; in [15], 16.5%; in [16], 57.4%; in [17], 79%; in test [18], 55.8%. In addition, the figures for the growth in [19] and in test [20] were 20.3% and 68%, respectively.
